This is an account of results in PubChem BioAssay (NCATS).

Inconclusive results are not listed. Active and inactive are the calls of the source. Calls follow the shape of the dose curve; as a rule, active = well fitted curve in the direction sought with a large enough effect; inconclusive = small, poorly fitted or top-dose-only effect, or another doubt; inactive = no such curve, though single readings can be large; an effect the other way counts as inactive or inconclusive.

One assay can be described thus: Identifying Small Molecule Inhibitors of Pancreatic Cancer Stem Cells (Panc1, Spheroid) (AID 1259359).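 Also: potency is read from the fitted curve at half-maximal effect; compound exposure lasted 48 h before reading.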 To be noted: Panc1 spheroid cancer stem cell viability. Summed up:
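Spheroids grown 14 days in stem cell media on nonadherent hydrogel before screening; cells attached 4 h, then compound exposure 48 h at 37C, 5% CO2. CellTiter-Glo luminescence normalized to DMSO (no inhibition) and no-cell wells (full inhibition).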
Turning to `COc1ncc(-c2ccc3nccc(-c4ccnnc4)c3c2)cc1NS(=O)(=O)c1ccc(F)cc1F`, the Potency is 0.0074 µM (active).

As to `CC(C)(C(=O)NCC(F)(F)C(F)(F)F)C(=O)N[C@@H]1C(=O)Nc2ccccc2-c2ccccc21`, the Potency is 0.0015 µM (active).

Regarding `CO[C@H]1C[C@@H]2CC[C@@H](C)[C@@](O)(O2)C(=O)C(=O)N2CCCC[C@@H]2C(=O)O[C@H]([C@H](C)C[C@@H]2CC[C@H](OCCO)[C@H](OC)C2)CC(=O)[C@H](C)C=C(C)[C@@H](O)[C@@H](OC)C(=O)[C@H](C)C[C@H](C)C=CC=CC=C1C`, the Potency was 26.4 µM (active).

A further assay is described as follows: Identifying Small Molecule Inhibitors of Pancreatic Cancer Stem Cells (A278, Adherent) (AID 1259361).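 Also: viability read after 48 h compound exposure; nearly all actives have a fitted effect of over 35% in size.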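 As to viability (% of control): 100% = DMSO-treated cells and 0% = cell-free media-only wells.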 Particulars: series mostly up to 46.1 µM; viability (% of control): at the top concentration. Summed up: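 Spheroids grown 14 days in stem cell media on hydrogel-coated nonadherent plates; 2D lines seeded directly. Compounds added after 4 h attachment, 48 h at 37C, 5% CO2; CellTiter-Glo luminescence normalized to DMSO (no inhibition) and no-cell wells (full inhibition).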
As for `COc1ncc(-c2ccc3nccc(-c4ccnnc4)c3c2)cc1NS(=O)(=O)c1ccc(F)cc1F`, the IC50 (viability decrease) is 0.118 µM (active).

Turning to `O=C(CCCCCCC(=O)Nc1ccccc1)NO`, the IC50 (viability decrease) is 3.4 µM (active).

As to `CC(C)(C(=O)NCC(F)(F)C(F)(F)F)C(=O)N[C@@H]1C(=O)Nc2ccccc2-c2ccccc21`, the “viability (% of control)” value is 95.5 (inactive).

In the case of `CS(=O)c1ccc(-c2nc(-c3ccc(F)cc3)c(-c3ccncc3)[nH]2)cc1` (stereo not drawn), the “viability (% of control)” value is 87.1 (inactive).

Turning to `CC1=C(/C=C/C(C)=C/C=C/C(C)=C/C(=O)Nc2ccc(O)cc2)C(C)(C)CCC1`, the IC50 (viability decrease) was 3.32 µM (active).

In the case of `Cc1ccc(F)c(NC(=O)Nc2ccc(-c3cccc4[nH]nc(N)c34)cc2)c1`, the IC50 (viability decrease) was 26.4 µM (active).

As to `COc1cccc2c1CCCC2CCCN1CCN(C2CCCCC2)CC1` (stereo not drawn), the IC50 (viability decrease) was 16.6 µM (active).

On to `NC(CO)(CO)CCc1ccc(Sc2cccc(OCc3ccccc3)c2)cc1Cl`, for which the IC50 (viability decrease) was 26.4 µM (active).

For `OC[C@H]1O[C@@H](n2cnc3c2NC=NC[C@@H]3O)C[C@H]1O`, the IC50 (viability decrease) was 20.9 µM (active).

Turning to `CC(C)[C@H](CO)Nc1nc(Nc2ccc(C(=O)O)c(Cl)c2)c2ncn(C(C)C)c2n1`, the “viability (% of control)” value was 114 (inactive).
